Assay results: the supplement of paper PMC6555819

Experiments:
Test in all cases: PBM binding z-score (relative to random genomic background probes); higher = stronger binding; sequences stand for … in GC…GCGATTGACAGCGTAGAATGAAGG
[1] = tested on: FXR:RXRa (NR concentration 270 nM, RXRa partner concentration 90 nM)
Procedure, shortened: (§1)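 Random background probes are the reference for binding z-scores. These scores derive from regression-normalized fluorescence on custom Agilent 4×180K protein-binding microarrays incubated 1 h with ligand-free nuclear receptor dimers. Binding was detected with antibodies against each partner (one per run).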

[2] = tested on: LXRa:RXRa (NR concentration 270 nM, RXRa partner concentration 90 nM)
Procedure, shortened: as §1

[3] = tested on: LXRa homodimer (NR concentration 270 nM)
Procedure, shortened: as §1

[4] = tested on: LXRb:RXRa (NR concentration 270 nM, RXRa partner concentration 90 nM)
Procedure, shortened: as §1

[5] = tested on: LXRb homodimer (NR concentration 270 nM)
Procedure, shortened: as §1

[6] = tested on: PPARa:RXRa (NR concentration 270 nM, RXRa partner concentration 90 nM)
Procedure, shortened: as §1

[7] = tested on: PPARg:RXRa (NR concentration 180 nM, RXRa partner concentration 90 nM)
Procedure, shortened: as §1

[8] = tested on: PPARg:RXRa 270nM:90nM, anti-RXR (NR concentration 270 nM, RXRa partner concentration 90 nM)
Procedure, shortened: as §1

[9] = tested on: PPARg:RXRa 30nM:10nM, anti-RXR (NR concentration 30 nM, RXRa partner concentration 10 nM)
Procedure, shortened: as §1

[10] = tested on: PPARg:RXRa 90nM:30nM, anti-RXR (NR concentration 90 nM, RXRa partner concentration 30 nM)
Procedure, shortened: as §1

Sequence	PBM binding z-score [1]	PBM binding z-score [2]	PBM binding z-score [3]	PBM binding z-score [4]	PBM binding z-score [5]	PBM binding z-score [6]	PBM binding z-score [7]	PBM binding z-score [8]	PBM binding z-score [9]	PBM binding z-score [10]
ACTATTAGTTGACACGAGGGCAACCGATAGGTTG	1.1	1.04	0.219	0.64	0.129	1.21	1.06	0.472	0.354	0.356
CAAACTAGGTCACCGGAAGGTCAAAGGCCGCATG	6.24	5.81	4.23	5.17	1.01	6.34	9.9	7.75	6.27	7.97
CCTACTGGGCCAAGGACATTGATCAGTCAAAGCA	-0.284	-0.572	-0.118	-0.778	-0.99	-0.141	0.757	0.967	0.164	0.46
CATACAGGGTTAGCTAGGCCAGAGTAGGGACGGC	0.0541	0.22	-0.431	-0.176	-0.302	0.689	0.625	0.647	-0.0439	0.397
GGAACGAGGGCCAGTTGATAGCAGAGTTTGATGG	-0.532	-0.8	-0.645	-1.21	-0.96	-0.53	0.258	-0.67	-0.491	-0.758
TCTAGTTGGTCACGGAGGTCGCACACGACGGGTA	0.941	1.09	-0.0222	1.04	0.0566	2.04	1.61	2.28	2.83	2.43
TCTCGGACGACACGAAGGTCAGAGCTTTCCAGAG	1.58	0.965	-0.0974	1.17	-0.374	1.96	0.474	1.77	2.37	2.15
AGAATGAGGTTGCCAAAGATCAGGGAAACGCTTG	0.0162	0.364	-0.555	0.0727	-0.656	0.857	0.786	0.932	0.289	0.435
TCTATTAGTTGATTAGGGCAACAGAAACAGCGGA	0.997	0.779	0.0498	0.646	0.947	1.01	0.317	1.96	3.53	2.85
TGTGCTAGGTCAACGATGGTCAGCTAATCTGCTA	3.38	2.67	-0.0277	1.54	0.116	3.1	2.68	2.4	0.195	1.68
ATCGAAAGGTCGACGGGGTGAGTATACACCGTTT	4.95	3.54	0.287	3.23	0.368	4.57	3	3.48	0.859	2.28
CAAACTAGGTCACCGGAAGGTCAAAGTGCGCATG	6.51	6.25	5.26	5.66	1.52	6.36	9.79	7.84	5.91	7.97
CGTCCAAGGTCAGCAGGTCAGTGGAAGCGACGTG	5.74	3.85	0.538	2.96	-0.217	4.94	4.05	4.15	0.99	2.87
TCATATTGGTAAATGCTAGGTGAAAGTCCGATCT	0.86	0.817	0.679	0.796	0.681	0.861	0.033	1.9	3.55	2.76
AGAACGAGGGCAAGGAGTTGATAGCACGGGTGGC	0.193	0.0802	-0.479	-0.441	-0.879	1.2	1.25	1.06	-0.111	0.543
GCGACTGGTGCAAAGCAGGTTACCATAAGGTTGG	-0.455	-0.431	-0.586	-0.35	-0.861	0.293	0.344	-0.0216	-0.591	-0.439
AGTCAAAGTCCACTAGGTAACGTAAGATTCAGCT	-0.195	-0.249	-0.162	-0.0956	0.0347	0.0628	0.58	0.278	0.0579	0.146
CCAGACATGTGAAAGGTAACTCAGTCTGGTACGC	-0.293	-0.0217	0.0919	0.07	0.186	1.02	1.63	2.44	0.62	2.1
CCTACTGGGCCAATGGTCATTGATTCCAATGCTC	-0.623	-0.68	-0.691	-0.531	-0.674	1.86	4.15	5.51	3.81	6.38
CGTCCAAGGTTAATGCTAGGTCAGTGAAAGCATT	1.98	4.46	1.76	2.28	-0.518	2.21	0.161	0.685	-0.233	0.133
CTTAGCAGGCCAATCTGGGTCACTCAAGGCTTGA	0.29	1.18	-0.362	0.386	-0.93	3.08	2.4	2.51	-0.0201	1.43
TAGCCTAGGTCATGGGCCAGTAAACCACGCGAAC	4.54	3.68	0.175	2.43	-0.182	4.46	3.46	3.97	1.13	2.88
AGATGTAGGTTAAGGGTCATTCAGGTTGGTTCGC	5	5.02	2.97	4.61	1.63	6.45	11	9.78	9.52	10.7
TCTGCTAGGTCACTTGGTCAGCTAACGAGCTGCC	2.56	2.03	-0.292	1.38	0.874	2.97	2.53	3.31	1.62	2.28
